Bioassay records as filed in PubChem.
GPR151 ag: activates the human receptor GPR151; Q8TDV0; PathHunter beta-arrestin GPR151 cells, luminescence; activation, % at 11.2 µM; actives 1% (n = 650,000); in the data active = activation above about 4.9%;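 also: 0% = median of compound wells and 100% = cells with positive control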
TEAD-YAP inh: TEAD-YAP interaction inhibition; inhibition, % at 9.12 µM; HEK-TIYL cells, TEAD-Gal4/YAP UAS-luciferase luminescence; actives 1.4% (n = 640,000); in the data active = inhibition above about 32%;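 also: 0% = median of test compound wells and 100% = reference inhibitor wells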
FBW7 activator: human FBW7 E3 ligase activation, primary screen; AlphaScreen FBW7–phospho-cyclin E peptide binding, activator screen; normalized activity (activation), % at 26.1 µM; actives 0.13% (n = 650,000); AID 1259310; in the data active = normalized activity above about 1.9%;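 also: purified mutant Fbw7 with reduced substrate affinity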
MITF primary: inhibitors of human MITF. O75030. AlphaScreen MITF homodimerization, bead proximity signal. inhibition, % at 2.6 µM. actives 0.91% (n = 650,000). AID 1259374; in the data active = inhibition above about 50%;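 also: 0% = vehicle wells with protein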
Target sequence (O75030 whole entry, looked up): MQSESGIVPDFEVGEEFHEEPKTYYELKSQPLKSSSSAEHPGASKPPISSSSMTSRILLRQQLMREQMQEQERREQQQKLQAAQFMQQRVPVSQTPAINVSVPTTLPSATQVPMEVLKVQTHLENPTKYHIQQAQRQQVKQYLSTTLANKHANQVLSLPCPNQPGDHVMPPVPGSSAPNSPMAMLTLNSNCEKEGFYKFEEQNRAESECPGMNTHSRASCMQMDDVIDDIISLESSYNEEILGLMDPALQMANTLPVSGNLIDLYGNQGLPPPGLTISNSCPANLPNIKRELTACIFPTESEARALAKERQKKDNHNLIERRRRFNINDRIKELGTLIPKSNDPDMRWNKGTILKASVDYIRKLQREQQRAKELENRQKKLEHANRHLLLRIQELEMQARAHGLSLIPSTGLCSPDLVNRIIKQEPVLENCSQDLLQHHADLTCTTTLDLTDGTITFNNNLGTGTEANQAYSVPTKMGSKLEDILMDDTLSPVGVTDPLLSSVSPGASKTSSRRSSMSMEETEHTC
Numbers without * were called inactive. The list is not random: actives were taken first. Their share in the collection is about 3.5%.

SMILES	GPR151 ag	TEAD-YAP inh	FBW7 activator	MITF primary
C=CCNCCOc1cc(C)cc(C(C)C)c1	-1	-13	0	-19
O=C(COc1ccc(Br)cc1)Nc1nccs1	-2	35*	0	-7
COc1cccc(CSc2nc3ccncc3[nH]2)c1	-1	69*	0	-3
CCOC(=O)/C(C#N)=C/C1=C(N2CCOCC2)C(=C\c2ccccc2)/CC1	0	-2	-1	51*
CC1CCc2c(sc(NC(=O)c3ccco3)c2C(=O)O)C1 (stereo unspecified)	-2	33*	0	-6
O=C(O)C1CCN(c2ncnc3sc(-c4ccccc4)cc23)CC1	0	-3	0	6
Cc1ccc(CNC(=O)[C@@H]2C[C@H](n3cnnn3)CN2Cc2ccc(C)cc2C)cc1	1	-1	0	-15
COc1ccc(C2OC(=O)CC2C(=O)Nc2cccc(F)c2)cc1 (stereo unspecified)	0	-13	0	16
COc1cc(Nc2nc(-c3ccc(N4CCOCC4)nc3)nc3nc[nH]c23)cc(OC)c1OC	-1	52*	1	21
CC(C)(C)c1ccc(C(=O)Nc2cccc3c(=O)[nH][nH]c(=O)c23)cc1	-1	76*	0	-7
CCOC(=O)c1c(C)oc2ccc(NS(=O)(=O)c3ccc(C)cc3)cc12	0	34*	0	0
CCc1ccc(S(=O)(=O)Nc2ccc3oc(C)c(C(=O)OC)c3c2)cc1	3	60*	0	-5
C#CCN1C(=O)C(=O)c2cc(Br)ccc21	1	53*	1	14
Cc1cnc(Nc2ccc(N3CCOCC3)cc2)nc1Nc1ccccc1	1	63*	0	30
COC(=O)CN1C(=O)S/C(=C/c2ccc(Br)cc2)C1=O	-1	-5	0	-9
Cc1ccc(CNc2nc3ccccc3n2C)cc1	-8	75*	1	19
COc1ccc(Cl)cc1NC(=O)C(=O)NC(C)C	0	-8	0	-3
CC(=O)NS(=O)(=O)c1ccc(NC(=O)COc2ccc(C)cc2)cc1	1	0	0	-12
COc1ccc2c(c1)CC/C(=C\c1cccn1C)C2=O	-7	46*	0	15
CC(C)N(CCNc1nc(NC2CCC(O)CC2)nc2c1ncn2-c1ccsc1)C(C)C (stereo unspecified)	-1	74*	0	0
CC(NS(=O)(=O)c1ccc(S(=O)(=O)NCc2ccccc2)cc1)c1cccs1 (stereo unspecified)	0	2	0	22
CCOC(=O)C1=C(C)N=c2s/c(=C\c3ccc(-c4cc([N+](=O)[O-])ccc4OC)o3)c(=O)n2C1c1ccc(C(C)C)cc1 (stereo unspecified)	-1	-1	0	-1
Cc1onc(-c2ccccc2Cl)c1-c1nc(-c2cccnc2)no1	-2	58*	0	4
CCOC(=O)/C(=N\Nc1ncnc2ccccc12)c1cccs1	-10	36*	0	-3
CC1(C)CC(=O)C2=C(C1)OC(c1ccccc1Cl)C(C#N)=C2N (stereo unspecified)	0	17	0	13
SMILES	GPR151 ag	TEAD-YAP inh	FBW7 activator	MITF primary
CCCNC(=O)Cn1cnc2sc(C(=O)NCCCOC)c(C)c2c1=O	-2	-3	3.2*	-1
Oc1c(Cl)cc(CN2CCCC2)c2cccnc12	-1	93*	-1	113*
c1ccc(-c2cnc3ccc(NC4CCOCC4)nn23)cc1	0	23	-1	-5
CN1/C(=C/C=C/c2cc(-c3ccc(Cl)cc3)cc(-c3ccc(Cl)cc3)[n+]2C)C(C)(C)c2ccccc21	3	94*	-1	59*
Cc1c(C(=O)N2C[C@@H]3C[C@H]2C(=O)N3c2ccccc2F)[nH]c2ccc(Cl)cc12	0	-5	0	12
COc1ccc(/C=C(\C#N)c2ccccn2)c(OC)c1OC	1	-44	0	1
O=C(COc1ccccc1[N+](=O)[O-])Nc1ccccn1	-9	36*	0	3
Fc1ccccc1-c1cnn2c(N3CCOCC3)ccnc12	-5	64*	0	-66
CCN(CC)S(=O)(=O)c1ccc(N2CCN(c3ccccc3OC)CC2)c(N)c1	1	33*	0	4
O=C1CC(N2CCN(c3ccc(F)cc3)CC2)C(=O)N1 (stereo unspecified)	-1	-1	0	0
CCOc1cc(CN2CCN(Cc3cccc(F)c3)CC2)ccc1OC	0	3	0	43
O=C(O)c1ccc(NC(=O)c2ccc(Oc3ccccc3)cc2)cc1	-1	39*	0	13
COc1ccccc1OCc1nc2ccc(-c3ccnc(N)n3)cc2[nH]1	0	14	0	12
COC(=O)C(C)N1C(=O)S/C(=C/c2ccc(F)cc2)C1=O (stereo unspecified)	2	-17	0	9
CC1(C)Cc2ccccc2/C(=C(\C#N)c2ccccc2)N1	0	-6	0	-9
Clc1ccc(CN2CCN(CC3CC4C=CC3C4)CC2)cc1 (stereo unspecified)	-1	-5	0	26
Cc1ccc(CNc2ncnc3c2c(-c2ccccc2)cn3-c2ccc(Br)cc2)cc1	3	-4	0	29
Cc1ccc2nc(C)c(C(=O)NN=C3CCCCCC3)n2c1	1	58*	0	-5
O=C1ON=C(c2ccccc2)/C1=C\c1ccc(O)cc1	0	-13	0	59*
COC(=O)c1c(N)sc(C(=O)Nc2ccc(C)cc2C)c1C	-3	76*	0	-18
Cc1ccc(S(=O)(=O)Nc2ccccc2C(=O)Nc2ccc(-c3nc4ccccc4o3)cc2)cc1	1	39*	2	19
O=C(COc1ccc2ccccc2c1)NNC(=O)c1ccc(Cl)cc1	0	-4	0	4
CC(=O)N1CCc2c(sc(NC(=O)CCc3ccccc3)c2C#N)C1	1	54*	0	-4
CC1=C(C(=O)Nc2ccc(Br)cc2)C(c2ccc(O)cc2)NC(=O)N1 (stereo unspecified)	-2	-5	2.8*	24
CCOC(=O)c1c(N)sc(C(=O)Nc2cccc(OC)c2)c1C	-8	52*	0	18
O=C1CC(c2ccc3c(c2)OCO3)c2ccc3ccccc3c2N1 (stereo unspecified)	2	12	0	12
CCOC(=O)c1cnc2c(Cl)cccc2c1NCc1ccco1	-1	-8	0	-10
CCn1c(=O)n(-c2ccccc2)c(=O)c2c3c(sc21)CN(C(C)=O)CC3	1	3	1	0
CN1CCN(c2ncnc3c2cnn3-c2ccc(Cl)cc2)CC1	-1	67*	0	-12
